Source: PubChem BioAssay (NCI)
About 83,000 compounds went through this panel and 20% of them were active in at least one assay; those are over-represented in the sample as a whole.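 48-hour exposure, single concentration, 96-well plates; percent growth endpoint where 0 means no net growth. Active: below 10.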 A number with no mark means an inactive call. Calls of active or inactive are those of the source.

These compounds were tested on HL-60(TB) leukemia (assay: NCI-60 one-dose screen, 48 h (100 = growth as untreated, 0 = no growth, -100 = all killed)). Details: 10 µM unless noted.

| SMILES | growth |
| --- | --- |
| C[C@H](NC(=O)c1c(N)nn2cccnc12)c1cc2cccc(C#Cc3cnn(C)c3)c2c(=O)n1-c1ccccc1 | -18.2% (active) |
| CCOC(=O)c1cnc2cc(Cl)c(F)cc2c1Nc1cccc(NS(C)(=O)=O)c1 | 105% |
| CC(=O)C1=C(O)C=C2Oc3c(C(=O)/C=C/c4cc(Cl)cc(Cl)c4)c(O)c(C)c(O)c3[C@]2(C)C1=O | -34.8% (active) |
| CC1(C)S[C@@H]2[C@H](NC(=O)[C@H](C(=O)O)c3cccs3)C(=O)N2[C@H]1C(=O)O | 106% |
| COc1ccc(-c2nn(-c3cccc(NC(=O)Nc4cccc(C(F)(F)F)c4)c3)cc2-c2ccncc2)cc1Cl | 3.19% (active) |
| CN(C)CC#Cc1ccc2ncc(C#N)c(Nc3ccc(F)c(Cl)c3)c2c1 | 26.8% |
| OC(c1ccccc1)(c1ccccc1)C(F)(F)F | 77.1% |
| N=c1ccc2nc3ccc(N)cc3sc-2c1 | 0.816% (active) |
| N#Cc1c(-c2ccccc2)cc(-c2ccc(Nc3nc(Nc4ccc(Cl)cc4)nc(Nc4ccc(Cl)cc4)n3)cc2)nc1N | 15.6% |
| CCCCNC1=C(OCC)C(=O)c2ccccc2C1=O | 101% |
| COc1cc(OC)c(NC(=O)n2ncc3cc(Nc4ncnc5ccccc45)ccc32)cc1Cl | 82.9% |
| Cc1cc(-c2cc(C)c(O)c(C)c2)cc(C)c1O | 63.6% |
| CCCOC(=O)C(O)c1ccccc1 (stereo not given) | 113% |
| CN(C)CCNc1nc2ccccc2c2c1c1c(n2Cc2ccccc2)-c2ccccc2C1=O | -85% (active) |
| COc1ccc(-c2nc3sc(C)cn3c2/C=C/C(=O)c2cc(OC)c(OC)c(OC)c2)cc1 | 55.9% |
| COC(=O)c1cc2cc(-c3ccc(OC)cc3)cnc2[nH]1 | -2.68% (active) |
| COc1cnc2c(c1)C(=O)c1c-2n(CCCN2CCOCC2)c(=O)c2cc(F)ccc12 | -10.2% (active) |
| Cc1ccc2nc(Cl)c(Cn3nnnc3SCc3ccccc3)cc2c1 | 97.4% |
| CC(=O)N1N=C(c2ccc(Nc3nc(Nc4ccc(F)cc4)nc(Nc4ccc(F)cc4)n3)cc2)CC1c1ccccc1 (stereo not given) | 83% |
| COc1ccc(C2Nc3ncnc(N)c3N=C3c4ccccc4C(=O)C32)cc1 (stereo not given) | 58.8% |

| SMILES | growth |
| --- | --- |
| Cc1cc(N2CCN(C)CC2)nc(NC2CCCC(Nc3ccnc4cc(Cl)ccc34)C2)n1 (stereo not given) | -64.9% (active) |
| O=C1c2cccnc2C(=O)c2c1c(C(=O)OCCCN1CCOCC1)c1ccccn21 | -3.63% (active) |
| CCN(CC)c1ccc(/C=N/NC(=O)Cc2ccc(Nc3ccnc(C(F)(F)F)c3)cc2)c(O)c1 | 0.765% (active) |
| Cc1cccc(Cc2cnc(NC(=O)CCCOc3ccc(Cl)cc3)s2)c1 | -34.2% (active) |
| CCCCCCNC(=O)Nc1ncnc2c1ncn2-c1ccccc1 | 109% |
| COc1cc(OC)cc(C(=O)Nc2cc(-c3cccnc3)nc(NCCCN3CCOCC3)n2)c1 | 86.5% |
| COc1cc2c3c(n(C)c(=O)c2cc1OC)-c1cc2c(cc1C3=O)OCO2 | 73.6% |
| CCNc1nc(-c2ccc(F)cc2)c(C#N)c(=O)n1C | 85.8% |
| CC(=O)Oc1ccccc1C(=O)N=C1[Se]CCN1C(=O)c1ccccc1OC(C)=O | -34.4% (active) |
| COc1cc2oc(-c3cccc(C(=O)Nc4ccc(C)cc4)c3)cc(=O)c2c(OC)c1OC | 7.26% (active) |
| Cn1cc(C(=O)c2nc(-c3c[nH]c4ccc(F)cc34)no2)c2cc(F)ccc21 | 70.5% |
| CCN(CC)CCOC(=O)c1cc(OCc2ccccc2)c(OCc2ccccc2)c(OCc2ccccc2)c1 | 59.6% |
| CCNCCNc1cc(-c2ccc(F)cc2)c(C#N)c2nc3ccccc3n12 | -48.8% (active) |
| CCN(CC)CCCCCCCNc1cc(OC)cc2c(C)ccnc12 | 56.2% |
| COc1ccc(OCC(=O)OC(C)C)cc1 | 90% |
| COc1ccc(/C(=C\c2ccc3c(c2)OCO3)C(=O)Nc2nc3ccccc3s2)cc1 | 101% |
| C#CCN(Cc1ccc2nc(N)[nH]c(=O)c2c1)c1ccc(C(=O)NC(CCC(=O)O)C(=O)O)cc1 (stereo not given) | 43.6% |
| C#CC(C(C)C)N(CCO)CCCC (stereo not given) | 108% |
| Fc1cc(-c2nnc3sc(-c4ccc(Cl)cc4Cl)nn23)c(Cl)cc1Cl | 161% |
| CC([C@H]1CCC2C3CCC4C[C@@H](NC=O)CC[C@]4(C)C3CC[C@@]21C)N(C)C (stereo not given in full) | -61.1% (active) |
